Assay outcomes from PubChem BioAssay.
Sampled rows, rich in hits. Any-hit rate of the full collection: about 5.7%.
hcDAF-12 act: H. contortus DAF-12 nuclear receptor activators, primary screen, cell-based, luminescence, HEK293, lit1-tk-luc reporter; activation, % at 6.8 µM; HEK293 hcDAF-12 lit1-tk-luc reporter; 0% DMSO, 100% Δ7-dafachronic acid; hit rate 1.4% among 370,000;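 active = activation above the mean of all tested compounds plus 3 SD, cut at about 5.5% in these data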;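 note: 100% = response to 3 µM Δ7-dafachronic acid high control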
DAX1 inh-1: DAX1 (NR0B1) inhibitors, primary screen, cell-based, HEK293, Gal4-DAX1, luciferase luminescence. HEK293 Gal4-DAX1 luciferase reporter. inhibition, % at 6.75 µM. hit rate 0.99% among 340,000. AID 504766, 2011;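 active = inhibition above the mean over all tested compounds plus 3 SD, cut at about 4.2% in these data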;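 note: 0% = DAX1-transfected cells with DMSO and 100% = empty-vector control cells with DMSO; inhibition shows as a rise in luminescence from relieved DAX1 repression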
DAX1 inh-2: DAX1 (NR0B1) inhibitors on StAR promoter, primary screen, cell-based, luminescence, SF-1 (NR5A1), full-length DAX-1 | HEK293T StAR-luciferase reporter, SF-1/DAX-1 repression relief | inhibition, % at 6.8 µM | hit rate 1.1% among 370,000;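 active = inhibition above the mean over all tested compounds plus 3 SD, cut at about 3.6% in these data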;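 note: 0% = DAX-1 cells with DMSO and 100% = cells lacking DAX-1 with DMSO; higher inhibition means more luminescence from relief of DAX-1 repression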
hgDAF12 agonist: H. glycines DAF-12 receptor agonists, primary screen, cell-based, luminescence, HEK293, GAL4 fusion, UAS-luciferase; AID 687014, 2013; activation, % at 6.8 µM; HEK293 GAL4-hgDAF12 UAS-luciferase reporter, agonist luminescence; normalized to butyrate control; hit rate 1.8% among 370,000; Nuclear hormone receptor DAF-12 (Heterodera glycines), GAL4 fusion;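 active = activation above a cutoff set at the mean of all screened compounds plus 3 SD, cut at about 10% in these data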;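 note: 0% = DMSO wells and 100% = sodium butyrate wells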
ssDAF12 agonist: S. stercoralis DAF-12 nuclear receptor activators, primary screen, cell-based, luminescence, HEK293, GRIP1 co-expression, lit1-tk-luc. Nuclear hormone receptor DAF-12 (Strongyloides stercoralis). HEK293 ssDAF-12/GRIP1 lit1-tk-luc reporter; % of 3 µM dafachronic acid response. activation, % at 6.8 µM. hit rate 1% among 370,000. AID 652126, 2013;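 active = activation above the mean over all tested compounds plus 3 SD, cut at about 0.9% in these data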;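 note: 0% = DMSO-only wells and 100% = 3 µM delta7-dafachronic acid wells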
AHR activator: AHR activators, primary screen, cell-based, luminescence, luciferase reporter, human; hit rate 2.5% among 320,000; AID 2796, 2010; AHR-responsive luciferase reporter cells; Aryl hydrocarbon receptor (Homo sapiens), P35869; activation, % at 5 µM; in the data active = activation above about 47%;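 note: 0% = vehicle wells and 100% = reference agonist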
LXRb hcDAF ctr: LXR agonists, Gal4 luciferase reporter, confirmation, counter-screen for hcDAF-12 agonist project, cell-based, luminescence, HEK293, H. contortus campaign; shares compounds with hcDAF-12 act; HEK293 Gal4-LXR tk-luc reporter, 24 h; normalized: DMSO 0%, positive control 100%; activation, % at 6.8 µM; 3,400 tested, under 10 active; AID 743027, 2013;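 active = mean percent activation of the reporter above a cutoff set as the average over tested compounds plus their standard deviation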
Target sequence (P55055 whole entry, looked up, the tested form may be a part): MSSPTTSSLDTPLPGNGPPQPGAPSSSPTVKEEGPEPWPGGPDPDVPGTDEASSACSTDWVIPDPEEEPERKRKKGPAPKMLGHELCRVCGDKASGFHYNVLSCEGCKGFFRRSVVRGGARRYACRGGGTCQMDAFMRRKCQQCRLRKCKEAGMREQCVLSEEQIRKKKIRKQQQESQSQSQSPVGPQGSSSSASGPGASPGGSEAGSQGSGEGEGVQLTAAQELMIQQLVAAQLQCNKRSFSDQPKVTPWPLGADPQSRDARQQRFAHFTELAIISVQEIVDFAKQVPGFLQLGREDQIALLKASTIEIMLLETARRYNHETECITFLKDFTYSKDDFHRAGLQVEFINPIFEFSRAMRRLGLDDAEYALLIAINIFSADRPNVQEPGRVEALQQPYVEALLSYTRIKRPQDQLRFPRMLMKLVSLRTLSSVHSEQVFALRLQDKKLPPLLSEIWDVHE
hcDAF12 conf: H. contortus DAF-12 receptor agonists, confirmation, cell-based, luminescence, HEK293, lit1-tk-luc, triplicate. activation, % at 6.8 µM. HEK293 hcDAF-12 lit1-tk-luc reporter; % of Δ7-dafachronic acid response. hit rate 61% among 3,400. AID 743032, 2013. shares compounds with hcDAF-12 act;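 active = mean activation across triplicate tests above the threshold derived from the earlier primary screen, cut at about 5.5% in these data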;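 note: 0% = DMSO only wells and 100% = 3 µM Δ7-dafachronic acid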
hgDAF12 conf: H. glycines DAF-12 receptor agonists, confirmation, cell-based, luminescence, HEK293, GAL4-LBD fusion | AID 743050, 2013 | hit rate 80% among 3,300 | HEK293 GAL4-hgDAF12 luciferase reporter, agonist mode; percent of butyrate response | activation, % at 6.8 µM | shares compounds with hgDAF12 agonist;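 active = mean activation over triplicate wells above the hit cutoff derived from the earlier primary screen, cut at about 11% in these data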;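 note: 0% = DMSO low control and 100% = 2 mM sodium butyrate high control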
LXRb DAF12 ctr: LXR agonists, Gal4 luciferase reporter, confirmation, counter-screen for hgDAF-12 agonist project, cell-based, luminescence, HEK293, H. glycines campaign; shares compounds with hgDAF12 agonist; 24 h; activation, % at 6.8 µM; 3,300 tested, under 10 active;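 active = mean activation of the triplicate above a set limit carried over from the primary screen, none filed active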
Active calls of the source: *; / = no result shown.

SMILES	hcDAF-12 act	DAX1 inh-1	DAX1 inh-2	hgDAF12 agonist	ssDAF12 agonist	AHR activator	LXRb hcDAF ctr	hcDAF12 conf	others
CN(C)C1=NP(N(C)C)(N(C)C)=NC(c2ccccc2)=N1	-2	0	0	2	-1	17	/	/
Clc1ccccc1Nc1ncnc(-n2cccc2)n1	11*	3	2	13*	1	101*	1	9.2*
CCC(C)N1C(=O)/C(=C\c2cc3c4c(c2)CCCN4CCC3)C(=O)NC1=S (centres undefined)	0	0	0	2	-1	0	/	/
CSc1ccc(C(=O)C2CCCN(Cc3cc4ccccc4[nH]3)C2)cc1 (centres undefined)	6.7*	0	0	0	1	15	0	6
O=c1c2ccccc2nc(-c2ccccc2)n1-c1ccccc1	-1	-3	0	-3	-2	0	/	/
Brc1ccc2c(c1)-n1nncc1CN(CC1CCCCC1)C2	-2	/	1	-2	-2	/	/	/
C[C@]12CCC(=O)C=C1C=CC1C2CC[C@]2(C)C(=O)CCC12 (some centres undefined)	-3	0	-1	0	-1	-3	/	/
COc1ccc(OC(=O)N(C)C[C@H]2OCc3cnnn3CCCC(=O)N([C@H](C)CO)C[C@H]2C)cc1	1	0	1	0	0	/	/	/
Nc1c2c(nc3sc4c(c13)CCCC4)CCCCC2	3	3	2	14*	0	58*	/	/	hgDAF12 conf=18*;LXRb DAF12 ctr=1
COc1ccc(C(C)=O)cc1CC(C(=O)c1ccc(Br)cc1)N(C)C (centres undefined)	0	0	0	14*	-1	9	/	/	hgDAF12 conf=0;LXRb DAF12 ctr=0
COc1ccc(CN2CCNCC2)c(OC)c1OC	-1	-1	-1	-2	-1	-3	/	/
O=C(O)C1C2c3ccccc3C(=O)C1(C(=O)O)c1ccccc12 (centres undefined)	1	2	0	3	-1	/	/	/
CCCCn1c(O)c(/C=C/C=Nc2ccccc2)c(=O)[nH]c1=O	-1	0	0	-3	0	1	/	/
CN(C)c1ccc2c(c1)N=C(c1ccco1)OP2(=S)N1CCOCC1 (centres undefined)	7.6*	0	1	4	1.9*	15	0	2
CCCCn1c(=O)c(C(=O)Nc2ccccc2)c(O)c2ccccc21	7.1*	1	0	2	0	12	0	7.6*
N#Cc1c(Br)n(C2OC(CO)C(O)C2O)c2ncnc(N)c12 (centres undefined)	1	7.6*	0	18*	-1	/	/	/	hgDAF12 conf=10;LXRb DAF12 ctr=1
COC(=O)C1=C(C)OC(N)=C(C#N)C12C(=O)Nc1ccccc12 (centres undefined)	1	1	0	0	-1	14	/	/
Clc1ccccc1NC1=NCCCS1	0	0	0	1	-1	-1	/	/
OC(CN1CCCCC1)c1c[nH]c2ccccc12 (centres undefined)	8.0*	2	0	0	0	14	0	4
COC(=O)C1=C(c2cccc(OC)c2OC)C[C@@H]2CC[C@H]1N2C(=O)NC(C)C	-2	0	1	-3	-1	4	/	/
c1ccc2sc(NC3=NCCN3)nc2c1	9.3*	2	1	7	0	21	1	7.2*
COc1ccc2nc(NC3=NCCN3)sc2c1	10*	3	3	12*	1.0*	25	1	7.4*
COC(=O)C1=C(c2ccc(F)cc2OCc2ccccc2)C[C@@H]2CC[C@H]1N2C(=O)N1CCC(O)(c2ccc(Cl)cc2)CC1	-1	1	0	-2	-1	0	/	/
COC(=O)C1=C(c2ccc(OCc3ccccc3)cc2)C[C@@H]2CC[C@H]1N2C(=O)NCc1cccc(OC)c1	-1	-2	-1	-5	-2	-3	/	/
O=Cc1c(C(=O)O)n(Cc2ccccc2F)c2ccccc12	7.9*	1	0	0	0	15	0	5
CCn1c(O)c(C=Nc2cc(Cl)ccc2Cl)c(=O)n(CC)c1=O	6.8*	0	0	3	0	15	0	1
Nc1ccccc1N=Cc1c(O)n(CCC2=CCCCC2)c(=O)[nH]c1=O	9.6*	3	3	11*	1	10	0	1
